Consider 1 sequence from patent US5750335, “Screening for genetic variation” (Massachusetts Institute of Technology).

This test concerns the target T1, MutS (Salmonella typhimurium, UniProt P0A1Y0 P0A1Y0:1-855).
T1 sequence: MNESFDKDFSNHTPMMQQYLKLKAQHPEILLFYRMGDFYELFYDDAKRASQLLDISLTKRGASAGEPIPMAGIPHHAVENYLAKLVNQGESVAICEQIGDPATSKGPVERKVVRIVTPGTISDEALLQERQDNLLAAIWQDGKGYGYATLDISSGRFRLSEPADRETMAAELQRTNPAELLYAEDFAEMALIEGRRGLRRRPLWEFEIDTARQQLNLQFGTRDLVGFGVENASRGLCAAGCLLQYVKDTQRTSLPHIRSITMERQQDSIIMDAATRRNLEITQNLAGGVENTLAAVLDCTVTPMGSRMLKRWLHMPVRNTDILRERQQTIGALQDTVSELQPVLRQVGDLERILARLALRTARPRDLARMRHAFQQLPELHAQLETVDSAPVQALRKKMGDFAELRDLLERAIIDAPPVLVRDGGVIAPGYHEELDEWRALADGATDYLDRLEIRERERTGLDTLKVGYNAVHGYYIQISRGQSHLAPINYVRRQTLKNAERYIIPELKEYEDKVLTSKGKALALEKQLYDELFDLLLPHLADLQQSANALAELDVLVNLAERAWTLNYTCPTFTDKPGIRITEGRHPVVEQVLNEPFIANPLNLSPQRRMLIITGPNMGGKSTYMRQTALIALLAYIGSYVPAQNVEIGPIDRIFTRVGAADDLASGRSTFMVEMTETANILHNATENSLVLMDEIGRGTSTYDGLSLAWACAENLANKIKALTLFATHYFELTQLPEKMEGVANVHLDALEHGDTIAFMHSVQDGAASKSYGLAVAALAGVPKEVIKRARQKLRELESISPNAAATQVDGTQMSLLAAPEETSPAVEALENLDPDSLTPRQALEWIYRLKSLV
The test can be described thus: pulldown; homoduplex control precipitated 53 fold less; 5 mM MgCl2, on ice, competitor DNA. The settings on record: tags: none (overproduced from pGW1825); chain copies: 2; label: 32P on DG6R; fully matched homoduplex; second strand (DG5) copied as printed, pairs with DG6R only if read 3'-5' relative to it; dsDNA, one strand shown. The procedure:
Affinity fractionation of heteroduplex nucleic acid was performed as follows. Two binding reactions were incubated on ice for 30 minutes, one containing heteroduplex nucleic acid and a control containing homoduplex DNA. The heteroduplex reaction contained 14.5 pMol of MutS, 200 fmol of DG-4/6 Het, and 2 ug of competitor nucleic acid in a total volume of 20 ul. The control reaction contained 14.5 pmol of MutS, 200 fmol of DG-5/6 Hom, and 2 ug of competitor nucleic acid in a total volume of 20 ul. After 30 minutes on ice, 5 ul of anti-MutS antibody was added to each binding reaction, and the result was incubated on ice for 60 minutes. 10 ul of Staphylococcus aureus cells that had been washed twice in assay buffer were added to both binding reactions (see McKay, 1981, supra) and the result was incubated on ice for an additional 30 minutes. Both reactions were then spun in a microfuge for 3 minutes at 4° C. and the pellet was washed 8 times in assay buffer.
Regarding GATCCGTCGACCTGCA, the binding signal is 1 fold (reference).
